Assay outcomes (PubChem BioAssay)
A selection: hits, their analogues and other compounds. The true share with any hit is near 12%.
G9a inh: qHTS Assay for Inhibitors of Histone Lysine Methyltransferase G9a; 8.8% of 350,000 active; Histone-lysine N-methyltransferase EHMT2 (Homo sapiens), Q96KQ7; Potency, µM (top dose mostly 102 µM), for inactives: at the top dose activity, negative = inhibition, usual class: inhibitors; G9a H3K9 monomethylation, AlphaScreen, 2 h; AID 504332, 2011; further: on the % scale 0 is the no-effect control and ±100 the full control effect; nearly all actives have a fitted effect of over 75% in size
Target sequence (Q96KQ7 913-1193 limits assumed): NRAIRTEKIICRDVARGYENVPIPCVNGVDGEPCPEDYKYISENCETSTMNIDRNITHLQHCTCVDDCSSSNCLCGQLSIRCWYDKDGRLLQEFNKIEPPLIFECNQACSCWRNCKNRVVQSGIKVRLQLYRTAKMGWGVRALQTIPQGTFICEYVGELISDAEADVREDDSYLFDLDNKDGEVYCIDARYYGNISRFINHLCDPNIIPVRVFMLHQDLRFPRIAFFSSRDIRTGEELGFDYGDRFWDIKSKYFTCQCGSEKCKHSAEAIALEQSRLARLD
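Chemiluminescent proximity detection of H3K9 monomethylation, read after 10 min bead incubation in the dark. Reaction: 20 nM G9a, 500 nM biotin-H3K9 peptide, 20 uM SAM cofactor, 2 h, room temperature, following 15 min enzyme-compound preincubation.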
HP1b chromo inh: HTS for Inhibitors of HP1-beta Chromodomain Interactions with Methylated Histone Tails. Potency, µM (titrated, usually from 114 µM), for the others: at the highest dose activity change, negative = inhibition, usual class: inhibitors. 0.56% of 390,000 active. AlphaScreen HP1-beta / biotin-H3K9me3 peptide binding. Chromobox protein homolog 1 (Homo sapiens), P83916; further: nearly all actives have a fitted effect of over 70% in size
Target sequence (P83916 whole entry, looked up): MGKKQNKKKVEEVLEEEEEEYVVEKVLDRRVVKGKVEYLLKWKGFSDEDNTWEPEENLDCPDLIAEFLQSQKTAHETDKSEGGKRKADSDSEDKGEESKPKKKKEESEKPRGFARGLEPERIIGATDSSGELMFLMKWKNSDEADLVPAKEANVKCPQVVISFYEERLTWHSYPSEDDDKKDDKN
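AlphaScreen: HP1-beta (50 nM) preformed 30 min with biotin-H3(1-18)K9me3 peptide (50 nM) in PBS pH 7.4, 0.01% Tween-20. Compound added for 30 min at RT, then streptavidin donor/nickel chelate acceptor beads (10 ug/mL) for 30 min.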
BAZ2B block: qHTS Assay for Inhibitors of BAZ2B; Bromodomain adjacent to zinc finger domain protein 2B (Homo sapiens), Q9UIF8; AlphaScreen BAZ2B-H3K14Ac peptide displacement; Potency, µM (top dose mostly 114 µM), for inactives: at the highest dose activity change, negative = inhibition, hits mostly inhibitors; 4.4% of 360,000 active; AID 504333, 2011; further: on the % scale 0 is the no-effect control and ±100 the full control effect; nearly all actives have a fitted effect of over 60% in size
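AlphaScreen luminescence quantifies BAZ2B engagement of H3K14Ac peptide; the protein and biotinylated peptide are both at 50 nM final, buffer PBS pH 7.4 with 0.01% Tween-20, all steps at room temperature.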
Sfp PPTase inh: qHTS Assay for Inhibitors of Bacillus subtilis Sfp phosphopantetheinyl transferase (PPTase); 4'-phosphopantetheinyl transferase ffp (Bacillus subtilis), Q9F4F7; 3.5% of 310,000 active; Potency, µM, without a hit: largest response in the series, negative = inhibition, usual class: inhibitors; Biochemical Sfp PPTase activity, qHTS;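 further: the enzyme is Sfp with the accession as filed and its product quenches rhodamine fluorescence; 0% = enzyme reaction without inhibitor and -100% = no enzyme wells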
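Sfp 15 nM + cpd, 15 min RT; start w/ rhodamine-CoA 5 uM, BHQ-2-YbbR 12.5 uM (final); 50 mM Hepes pH 7.6, 10 mM MgCl2, 0.01% NP-40, 0.01% BSA; read 525/598 nm at 0 and 30 min.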
TDP1 block: qHTS Assay for Inhibitors of Tyrosyl-DNA Phosphodiesterase (TDP1); 0.28% of 350,000 active; recombinant TDP1, AlphaScreen DNA substrate cleavage; Potency, µM (highest dose often 130 µM), for inactives: at the highest dose activity change, negative = inhibition, usual class: inhibitors; Tyrosyl-DNA phosphodiesterase 1 (Homo sapiens), Q9NUW8; further: on the % scale 0 is the no-effect control and ±100 the full control effect; nearly all actives have a fitted effect of over 40% in size
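Here, a 5' biotin and 3' phosphotyrosine-FITC DNA oligonucleotide reports Tdp1 activity: intact substrate bridges AlphaScreen beads, while cleavage leaves a 3' phosphate and drops signal. All incubations at room temperature.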
JMJD2A Tudor inh: qHTS Assay for Inhibitors of JMJD2A-Tudor Domain; Lysine-specific demethylase 4A (Homo sapiens), O75164; AlphaScreen JMJD2A-Tudor / H3K4me3 peptide binding; Potency, µM (doses to about 114 µM), without a hit: top-dose activity change, negative = inhibition, hits mostly inhibitors; 4.4% of 390,000 active; AID 504339, 2011; further: on the % scale 0 is the no-effect control and ±100 the full control effect; nearly all actives have a fitted effect of over 50% in size
Numbers without * were called inactive; ? = inconclusive; · = not tested or not shown; [ ] = dose if it differs, or a comment. The call rests on the fitted dose curve; in most records, active means well fitted curve in the direction sought with a large enough effect; inconclusive means small, poorly fitted or top-dose-only effect, or another doubt; inactive means no such curve, though single readings can be large; an effect the other way counts as inactive or inconclusive. Potency means the concentration at half of the fitted maximal effect.

SMILES	G9a inh	HP1b chromo inh	BAZ2B block	Sfp PPTase inh	TDP1 block	JMJD2A Tudor inh
CC(=O)/C(=N/Nc1ccccc1Cl)Sc1nnc(C(O)c2ccccc2)n1-c1ccccc1 (stereo unspecified)	10µM*	21%	-3%	-11%	5%	?
N#Cc1c(-c2ccccc2)cc(-c2ccccc2)nc1SCC(O)CS(=O)(=O)Cc1ccccc1 (stereo unspecified)	4.5µM*	-17%	-14%	·	-8%[12.3 µM]	-25%
COc1ccc(NC(=O)CN(C)S(=O)(=O)c2ccc3nc(C)sc3c2)cc1Cl	1%[59 µM]	26%	0%	·	0%	1%
Cc1ccc(C(=O)N2CCC3(CC2)NCCc2[nH]cnc23)cc1C	·	19%	-11%	13%	0%	-15%
CC1(C)Cc2[nH]c(=O)c(C#N)cc2CS1	32µM*	25%	8%	9%	1%	2%
C#CCOCCOCCOCCNc1nc(N2CCN(C(=O)C([C@@H](C)CC)n3cc(C(N)COC(=O)C(F)(F)F)nn3)CC2)nc(N2CCN(C(=O)[C@H](CCCCN)n3cc(C(N)[C@H](C)CC)nn3)CC2)n1 (stereo partly specified)	·	18%	·	·	·	56µM*
Cn1cccc1-c1cc(C(=O)N/N=C/c2ccccc2Cl)[nH]n1	?	14%	?	-3%	-14%	-19%
Cn1ccsc1=NC(=O)c1ccc([N+](=O)[O-])o1	?	?	-30%	9%	6%	56µM*
O=C1/C(=C/c2ccco2)SC(=S)N1C1CCS(=O)(=O)C1 (stereo unspecified)	45µM*	-15%	50µM*	17%	-5%	?
Cc1cc(NCCCCO)n2c(nc3ccccc32)c1C#N	2%[59 µM]	11%	?	-11%	0%	-6%
Cc1c(C#N)c2ccccc2n1CC(=O)N1CCCC1	21%[12.7 µM]	?	32%	3%	1%	79µM*
CC(C)n1c(=S)[nH]c2scc(-c3cccs3)c2c1=O	28µM*	-15%	50µM*	40µM*	5%	?
Oc1ccc(-c2sc(Nc3ccccc3)n[n+]2-c2ccc(F)cc2)cc1	35µM*	11%	?	20%	·	-9%
O=C(NC(=S)N1CCCCC1)c1csc([N+](=O)[O-])c1	25µM*	-21%	-32%	-3%	5%	-13%
COc1cc(Nc2cc(C)nc3ncnn23)cc(OC)c1	?	36%	12%	-5%	5%	-12%
CCN(C(=O)CSc1nc2ncccc2[nH]1)c1ccc(C(C)C)cc1	-5%[59 µM]	25%	-3%	·	3%	-12%
O=C(O)c1ccc(CSc2nc3ccccc3c(=O)n2-c2ccccc2)cc1	7%	49%	-19%	25%	·	5%
Cc1ccc(-n2ncc(C(=O)Nc3ccc4c(c3)OCO4)c2C2CCN(C(=O)OC(C)(C)C)CC2)c(C)c1	?	-17%	?	·	11%	32µM*
COc1ccc(CN2CCC(=O)N([C@H](CO)CC(C)C)CC2)cc1	-8%	35%	2%	21%	·	-5%
COc1ccccc1CNCc1ccc(OC)c(OC)c1OC	10µM*	?	79µM*	?	3%	14µM*
